Data taken from PMC4336329 (PLoS ONE, 2015).
Out of some 310,000 compounds screened, about 14,000 (4.5%) showed an effect of 50% or more. The effect is printed as a negative number. The list comes from a sample in which strong results are over-represented; it also holds similar structures and randomly drawn compounds.
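Note: peak tail current of the secondary pulse compared with the same well before compound.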

What follows are compounds tested against human ether-à-go-go-related gene (hERG) potassium channel (human, UniProt Q12809) (assay: primary screen, population patch clamp on CHO cells stably expressing hERG; higher = less effect of the substance).
human ether-à-go-go-related gene (hERG) potassium channel, sequence (Q12809 whole entry, looked up): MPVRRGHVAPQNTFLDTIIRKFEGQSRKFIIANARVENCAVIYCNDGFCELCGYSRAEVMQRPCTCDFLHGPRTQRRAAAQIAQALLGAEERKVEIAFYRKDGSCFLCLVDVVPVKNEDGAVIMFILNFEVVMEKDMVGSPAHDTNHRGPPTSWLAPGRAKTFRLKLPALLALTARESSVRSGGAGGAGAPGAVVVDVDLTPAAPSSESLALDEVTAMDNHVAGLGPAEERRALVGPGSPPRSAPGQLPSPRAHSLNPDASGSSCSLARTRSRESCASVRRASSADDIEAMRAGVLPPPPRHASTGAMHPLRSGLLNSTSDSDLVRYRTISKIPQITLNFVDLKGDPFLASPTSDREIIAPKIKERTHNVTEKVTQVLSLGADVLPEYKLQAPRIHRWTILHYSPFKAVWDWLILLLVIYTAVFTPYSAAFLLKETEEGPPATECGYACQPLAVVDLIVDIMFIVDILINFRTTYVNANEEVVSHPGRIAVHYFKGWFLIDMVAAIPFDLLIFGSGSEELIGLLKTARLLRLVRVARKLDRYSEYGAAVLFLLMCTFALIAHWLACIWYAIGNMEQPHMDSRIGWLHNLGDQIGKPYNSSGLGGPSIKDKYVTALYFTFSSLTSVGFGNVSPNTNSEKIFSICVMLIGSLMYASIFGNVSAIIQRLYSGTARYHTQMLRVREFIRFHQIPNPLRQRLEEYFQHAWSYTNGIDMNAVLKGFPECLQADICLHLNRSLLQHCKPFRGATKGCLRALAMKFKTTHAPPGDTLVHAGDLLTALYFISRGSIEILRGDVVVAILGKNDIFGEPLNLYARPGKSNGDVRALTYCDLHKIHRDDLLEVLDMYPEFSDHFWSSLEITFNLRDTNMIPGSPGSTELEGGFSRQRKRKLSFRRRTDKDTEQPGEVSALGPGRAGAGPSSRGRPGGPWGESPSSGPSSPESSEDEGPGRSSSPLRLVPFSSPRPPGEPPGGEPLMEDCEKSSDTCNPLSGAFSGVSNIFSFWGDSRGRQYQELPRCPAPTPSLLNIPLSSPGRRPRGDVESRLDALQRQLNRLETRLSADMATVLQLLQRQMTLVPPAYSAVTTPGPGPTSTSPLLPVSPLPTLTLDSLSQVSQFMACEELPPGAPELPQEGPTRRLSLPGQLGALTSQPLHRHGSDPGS
For `O=C(Nc1c2c(nc3ccccc13)CCCC2)c1cccc([N+](=O)[O-])c1`, the “hERG current change (%, negative = inhibition) at 10uM” value was -5.85%. With `Cc1ccc(Cn2nc(C)c3cc(C(=O)OCC(N)=O)sc32)cc1` the “hERG current change (%, negative = inhibition) at 10uM” value was 7.64%. With `Cc1ccc(Cl)c(OC(=O)c2nn(C(C)C)c(=O)c3ccccc23)c1` the “hERG current change (%, negative = inhibition) at 10uM” value was -2.19%. For `CC(C)COc1ccc(C(=O)OCCN2CCOCC2)c(O)c1.Cl`, the “hERG current change (%, negative = inhibition) at 10uM” value was -25.2%. For `CN1CCN(C(=O)c2c(O)c3cccc4c3n(c2=O)CCC4)CC1.Cl`, the “hERG current change (%, negative = inhibition) at 10uM” value was 6.48%. For `COC(=O)c1sccc1NC(=O)c1cc(C)on1`, the “hERG current change (%, negative = inhibition) at 10uM” value was 4.01%. In the case of `CC1(C)Cc2c(cnn2-c2ccc(F)cc2)C(NC(=O)C(C)(C)O)C1` (centres unmarked), the “hERG current change (%, negative = inhibition) at 10uM” value was -0.859%. For `O=C(c1cn(-c2ccccc2)nc1-c1cccnc1)N1CCN(S(=O)(=O)c2cccc(F)c2)CC1`, the “hERG current change (%, negative = inhibition) at 10uM” value was -13.6%. For `CCCN(CCC)CCCNC(=O)c1ccc2c(Cl)c3c(nc2c1)CCC3`, the “hERG current change (%, negative = inhibition) at 10uM” value was -29.1%. With `CCOC(=O)C1CCN(C(=O)c2cc(OCC)c(OCC)c(OCC)c2)CC1` the “hERG current change (%, negative = inhibition) at 10uM” value was -3.3%. `O=C(CN1CCC(n2nnc3cc(C(F)(F)F)ccc32)CC1)Nc1ccc2c(c1)OCCO2` was tested, and the “hERG current change (%, negative = inhibition) at 10uM” value was -36.5%. `O=C(CN1CCN(CC(=O)Nc2ccc(Cl)cc2)CC1)Nc1ccc(F)cc1` was tested, and the “hERG current change (%, negative = inhibition) at 10uM” value was -76.9%. For `COc1ccc(CN2CN(c3ccc(Cl)cc3)C(=O)N(n3cnnc3)C2)cc1`, the “hERG current change (%, negative = inhibition) at 10uM” value was -38.6%. For `Cc1cc(Cl)ccc1OCC(=O)N1CCN(C)CC1`, the “hERG current change (%, negative = inhibition) at 10uM” value was -12.5%. `O=C(NCCc1cccc(Cl)c1)c1cc([N+](=O)[O-])ccc1Cl` was tested, and the “hERG current change (%, negative = inhibition) at 10uM” value was -51%. With `COc1cccc(C(c2nnnn2Cc2ccccc2)N2CCN(C(=O)c3ccco3)CC2)c1OC` (centres unmarked) the “hERG current change (%, negative = inhibition) at 10uM” value was -30.2%. With `CCCCCCn1c(O)c(C(C)=NC)c(=O)[nH]c1=O` the “hERG current change (%, negative = inhibition) at 10uM” value was 1.56%. In the case of `COc1cccc2cc(/C(=N/O)c3ccc(Br)cc3)oc12`, the “hERG current change (%, negative = inhibition) at 10uM” value was 5.41%. With `C[C@@]12CCC=C[C@H]1[C@H](c1ccoc1)N(Cc1ccccc1)C2=O` the “hERG current change (%, negative = inhibition) at 10uM” value was -8.15%. In the case of `C/C(=N\NC(=O)CCc1ccc(S(=O)(=O)N2CCOCC2)cc1)c1ccc(Br)cc1`, the “hERG current change (%, negative = inhibition) at 10uM” value was 6.98%. For `CCc1ccc(CN2CCN(Cc3ccc(SC)cc3)CC2)cc1.O=C(O)C(=O)O`, the “hERG current change (%, negative = inhibition) at 10uM” value was -67.9%. With `O=C(C[n+]1cc(-c2ccc(Cl)cc2)n2c1CCC2)N1c2ccccc2Sc2ccccc21.[Cl-]` the “hERG current change (%, negative = inhibition) at 10uM” value was -22.1%. In the case of `COc1cccc(NC(=O)Nc2cc(C(=O)O)ccc2N2CC3CC(C2)c2cccc(=O)n2C3)c1` (centres unmarked), the “hERG current change (%, negative = inhibition) at 10uM” value was 8.25%. For `Cc1ccc(-n2c(=O)[nH]c3c(C(N)=O)nc(-c4ccc(C)o4)nc32)cc1`, the “hERG current change (%, negative = inhibition) at 10uM” value was 14.7%. With `COc1ccc(C(=O)Nc2cc(C)c3c(=O)oc4ccccc4c3n2)cc1` the “hERG current change (%, negative = inhibition) at 10uM” value was 7.49%. With `COc1cc(C(C)=O)ccc1OCC(O)CN1CCN(c2ccc(C)c(C)c2)CC1` (centres unmarked) the “hERG current change (%, negative = inhibition) at 10uM” value was -39.6%. In the case of `O=C(NCC(c1ccco1)N1CCCC1)c1cn(Cc2ccccc2)nc1-c1ccccc1` (centres unmarked), the “hERG current change (%, negative = inhibition) at 10uM” value was -58.5%. For `CCc1ccc(C(=O)COC(=O)CNC(=O)c2ccc(Br)o2)cc1`, the “hERG current change (%, negative = inhibition) at 10uM” value was -64%. With `O=C(c1ccc([N+](=O)[O-])cc1)N1CCN(Cc2ccccc2)CC1` the “hERG current change (%, negative = inhibition) at 10uM” value was -66.4%. In the case of `COc1ccc(C(=O)C2CCCN(Cc3cn[nH]c3-c3ccc(F)cc3)C2)cc1OC` (centres unmarked), the “hERG current change (%, negative = inhibition) at 10uM” value was -66.5%. In the case of `CC1CCCN(CCC(=O)Nc2ccc3c(c2)CCC3)C1.Cl` (centres unmarked), the “hERG current change (%, negative = inhibition) at 10uM” value was -33.5%. In the case of `CC(C(=O)Nc1ccc(S(=O)(=O)N2CCCC2)cc1)N(C)Cc1ccc(F)cc1` (centres unmarked), the “hERG current change (%, negative = inhibition) at 10uM” value was -9.91%.
